Test [1] has as its system Human papillomavirus type 1a protein E7 (residues 44-93). In words: HPV1a E7 fragment binders on microarrays, primary screen, biochemical, small-molecule microarray, residues 44-93, 635 nm fluorescence (AID 1108).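 Also: E7 fragment applied at 1 µg/mL in TBST for 1 h at 4 C; score combines spot fluorescence with its signal to noise ratio.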 Conditions: small-molecule microarray binding, fluorescence 635 nm; higher = more signal.
Test [2] can be described thus: modulators of HCV replicon luciferase signal, primary screen, HCV replication inhibitor project, Huh7 cells, luciferase reporter (AID 1109).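 Also: huh7 hepatoma cells harbouring a luciferase neomycin HCV replicon reporter; luciferase luminescence as measure of HCV replicon replication; test concentration not given here.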 Conditions: 48 h, higher = more signal. Background: Replicon systems follow genome replication, usually without infectious particles.
The target of test [3] is Left-right determination factor 2 (Homo sapiens) (UniProt O00292). In words: LEFTY2 binders on small-molecule microarrays, primary screen, biochemical, small-molecule microarray, 635 nm fluorescence scan (AID 1110). The conditions noted are these: LEFTY2 binding, higher = more signal.
Chain of Left-right determination factor 2 (Homo sapiens) (O00292 whole entry, looked up): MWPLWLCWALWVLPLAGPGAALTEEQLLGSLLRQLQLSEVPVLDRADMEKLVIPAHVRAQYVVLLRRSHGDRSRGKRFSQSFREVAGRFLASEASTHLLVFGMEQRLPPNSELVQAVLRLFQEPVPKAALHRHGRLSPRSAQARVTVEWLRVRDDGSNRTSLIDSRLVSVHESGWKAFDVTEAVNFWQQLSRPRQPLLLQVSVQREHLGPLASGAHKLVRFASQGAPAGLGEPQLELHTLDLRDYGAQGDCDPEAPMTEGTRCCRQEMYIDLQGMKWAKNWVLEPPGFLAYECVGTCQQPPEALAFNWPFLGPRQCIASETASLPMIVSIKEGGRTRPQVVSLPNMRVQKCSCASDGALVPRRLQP
For test [4], the target named is Calmodulin-1 (Homo sapiens) (UniProt P0DP23). In words: CALM1 binders on microarrays, EGTA buffer, profiling panel, biochemical, small-molecule microarray, Cy5-labelled CALM1 (AID 1111).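 Also: labelled calmodulin applied in Tris saline Tween buffer holding calcium plus EGTA and DTT.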 Conditions: Cy5-CALM1 binding fluorescence, higher = more signal.
Test [5] has the same target. In words: calcium-bound CALM1 binders on microarrays, profiling panel, artefact control for SMM control-protein annotation, biochemical, small-molecule microarray, Cy5-labelled CALM1, plus calcium (AID 1112).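 Also: score merges spot fluorescence with signal to noise from triplicate slides.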 Conditions: Cy5-CALM1 binding fluorescence, higher = more signal.
Test [6] in a line: small-molecule microarray binders of probe aWnt5a, primary screen, biochemical, biotinylated probe, 635/667 nm fluorescence (AID 1113).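 Also: score merges 667 nm fluorescence intensity with signal-to-noise per printed feature.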 The conditions noted are these: higher = more signal.
A short description of test [7]: small-molecule microarray binders of probe aShh, primary screen, biochemical, biotinylated probe, 635/667 nm fluorescence (AID 1114).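 Also: probe is biotin-labelled aShh protein from a stem cell growth factor screen; measures binding of labelled protein to compounds printed on the slide; score merges feature fluorescence at 667 nm with signal-to-noise.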 Conditions: higher = more signal.
Test [8] can be described thus: small-molecule microarray binders of probe aNog, primary screen, biochemical, biotinylated probe, 635/667 nm fluorescence (AID 1115).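 Also: probe is biotinylated aNog protein used at 0.15 µg/mL for 1 h at 4 C; z-score combines 667 nm fluorescence of each spot with its signal to noise.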 The conditions noted are these: higher = more signal.
Test [9] has as its target Torsin-1A-interacting protein 1 (Homo sapiens) (UniProt Q5JTV8). Description: LAP1 binders from COS7 cell lysate, primary screen, small-molecule microarray, 635/667 nm fluorescence (AID 1116). Conditions: COS7-hLAP1 lysate binding, 635 nm fluorescence, higher = more signal.
The target in test [10] is Alpha-bungarotoxin (Bungarus multicinctus) (UniProt P60615). Description: alpha-bungarotoxin binders on microarray, profiling panel, artefact control for SMM control protein annotation, biochemical, small-molecule microarray, Alexa647 label, 635/667 nm fluorescence (AID 1117). The conditions noted are these: alpha-BTX-A647 binding fluorescence, higher = more signal.
Chain of Alpha-bungarotoxin (Bungarus multicinctus) (P60615 whole entry, looked up): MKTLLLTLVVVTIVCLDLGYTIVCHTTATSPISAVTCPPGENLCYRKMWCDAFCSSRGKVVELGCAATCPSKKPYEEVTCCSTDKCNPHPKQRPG

Chain of Torsin-1A-interacting protein 1 (Homo sapiens) (Q5JTV8 whole entry, looked up): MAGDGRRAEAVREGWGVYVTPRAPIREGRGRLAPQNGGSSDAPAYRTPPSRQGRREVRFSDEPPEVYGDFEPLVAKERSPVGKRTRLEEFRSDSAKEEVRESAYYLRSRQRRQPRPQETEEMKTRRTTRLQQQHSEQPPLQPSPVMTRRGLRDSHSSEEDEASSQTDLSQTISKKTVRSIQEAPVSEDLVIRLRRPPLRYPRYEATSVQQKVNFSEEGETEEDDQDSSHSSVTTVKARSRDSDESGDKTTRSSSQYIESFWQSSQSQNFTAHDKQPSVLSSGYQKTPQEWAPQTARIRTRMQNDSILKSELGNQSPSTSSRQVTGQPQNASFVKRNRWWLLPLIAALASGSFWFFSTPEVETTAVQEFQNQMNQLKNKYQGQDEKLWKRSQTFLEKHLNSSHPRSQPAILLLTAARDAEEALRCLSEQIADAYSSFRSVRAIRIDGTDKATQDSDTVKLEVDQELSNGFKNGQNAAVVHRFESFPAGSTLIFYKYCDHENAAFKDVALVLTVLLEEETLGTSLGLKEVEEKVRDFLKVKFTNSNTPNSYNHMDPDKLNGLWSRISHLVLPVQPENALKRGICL

Take `O=C1[C@H]2[C@H]3[C@H](O)[C@H](O)CC(=NOC[C@@H](O)COCc4ccco4)[C@H]3CC[C@H]2C(=O)N1c1cccc(Oc2ccccc2)c1`: the composite z-score was -0.496 in [1]; -1.1 in test [3]; -0.876 in [4]; -0.344 in test [5]; -0.0792 in test [6]; -0.138 in test [7]. The composite z-score in test [8] was -0.0671; in [9], 0.103; in [10] it was -0.572. In addition, the z-score in test [2] is 0.126.

Consider `CC1CC/C=C\[C@H]2OC34C=CCN(C(C)C)C(=O)[C@H]3N(CCCO)C(=O)[C@@H]4C2C(=O)O1` (stereo not given in full), for which the composite z-score in test [1] was -0.249; in test [3], -0.523; in [4], -1.04; in [5] it was 0.271; in [6], -0.184; in [7], -0.181. The figures for the composite z-score in [8], in test [9] and in test [10] were -0.0898, 0.646 and -1.54, respectively. For the same molecule, the z-score in [2] is -0.513.

For the molecule `CN(C)c1ccc(C(O)C2C=CC3C(=O)N(c4ccccc4)C(=O)C3N2Nc2ccccc2F)cc1` (stereo not given), the composite z-score is 1.31 in [1]; -0.633 in test [3]; 0.104 in test [4]; -0.472 in test [5]; -0.0685 in [6]; 0.275 in test [7]. The composite z-score in test [8] turned out to be 0.471; in test [9], 0.838; in test [10], 0.738. The molecule also came in with a z-score in test [2] of -0.369.

For `CCN1C(=O)[C@H]2[C@H]3[C@H](O)[C@H](O)CC(=NO[C@@H]4O[C@H](CO)[C@@H](O)[C@H](O)[C@H]4O)[C@@H]3CC[C@H]2C1=O`, the composite z-score was -2.4 in [1]; -0.251 in test [3]; -0.665 in test [4]; -0.813 in test [5]; -0.18 in test [6]; -0.545 in test [7]. The composite z-score in test [8] is -0.1; in test [9] it was -0.442; in test [10], -0.479. This molecule yielded a z-score in [2] of 0.26.

Regarding `O=C1O[C@@H](c2ccccc2)[C@@H](c2ccccc2)N2[C@@H](c3ccccc3OCCO)[C@]3(C(=O)Nc4ccc(C#CCCO)cc43)[C@@H](C(=O)O)[C@H]12`, the composite z-score in test [1] was 1.42; in test [3], -0.28; in [4] it was 1.04; in [5] it was 0.734; in test [6], 0.385; in test [7] it was 0.633. In addition, the composite z-score in [8] was determined as 1.32; in test [9], 1.17; in test [10], 2.53. In addition, the z-score in test [2] was -1.99.

For the molecule `CCN1C(=O)[C@H]2[C@H]3[C@H](O)[C@H](O)CC(=NOCc4ccccc4)[C@H]3CC[C@H]2C1=O`, the composite z-score in test [1] was -0.0677; in test [3] it was 0.387; in test [4], -0.253; in [5] it was -0.787; in [6], -0.139; in [7] it was -0.214. The figures for the composite z-score in test [8], in [9] and in test [10] were 0.128, 0.151 and 0.437, respectively. This molecule also displayed a z-score in test [2] of 0.396.

Take `CO[C@@H]1COC(=O)CC=C[C@@H](C)COC(=O)[C@H](COCc2ccccc2)NC(=O)CC=C[C@H]1C`: the composite z-score was -0.956 in test [1]; 1.02 in [3]; -0.838 in test [4]; -1.28 in test [5]; -0.0721 in test [6]; 0.0278 in [7]. Further, the composite z-score in test [8] was -0.298; in test [9] it was 0.325; in test [10] it was -0.397. In addition, the z-score in test [2] is -0.151.

As to `C[N+](C)(C)CCCCCCNC(=O)[C@@H]1C[C@@H]2C(=O)N3CCC[C@H]3C(=O)N2[C@@H]1c1cccc(OCCO)c1`, the composite z-score in [1] was 1.34; in test [3] it was 0.385; in [4], 0.233; in [5], -1.07; in test [6], -0.197; in [7], 0.905. Also, the composite z-score in [8] is -0.238; in test [9], -0.24; in [10] it was -0.0576. In test [2], this molecule displayed a z-score of 1.41.

As for `O=C(NN=C1C[C@@H](O)[C@@H](O)[C@@H]2[C@@H]3C(=O)N(c4cccc(Oc5ccccc5)c4)C(=O)[C@@H]3CC[C@@H]12)OCc1ccccc1`, the composite z-score is 0.69 in test [1]; 0.127 in [3]; 0.131 in [4]; 0.0109 in test [5]; -0.145 in test [6]; -0.206 in test [7]. In addition, the composite z-score in test [8] was 0.0658; in test [9], 0.184; in test [10], 0.837. The same molecule displayed a z-score in test [2] of -0.983.

Regarding `CCOC(=O)C[C@H]1[C@H](OC(=O)c2ccc(C(=O)c3ccccc3)cc2)[C@@H](NC(=O)c2ccc(-c3ccccc3)cc2)c2cc(OCCCO)ccc2N1C(=O)c1ccc2ccccc2n1`, the composite z-score in test [1] was 1.07; in [3] it was 0.757; in test [4], -0.299; in [5] it was -0.766; in test [6], 0.0835; in [7], -0.317. In addition, the composite z-score is -0.621 in [8], 0.249 in test [9] and 0.774 in [10]. In addition, the z-score in test [2] was -0.91.

In the case of `Cc1ccc(S(=O)(=O)N[C@@H]2COC(=O)[C@H](C)COC(=O)CC=C[C@H]2C)cc1`, the composite z-score is -0.45 in test [1]; 0.602 in test [3]; -0.163 in test [4]; -0.964 in [5]; -0.13 in test [6]; -0.117 in [7]. The values for the composite z-score in [8], in test [9] and in test [10] were -0.425, 0.438 and 0.0762, respectively. The same molecule displayed a z-score in [2] of 0.668.

As to `COCCOC(=O)N1C(=O)[C@@]2(c3cc(C#CCNC(N)=O)ccc31)[C@H](c1ccccc1OCCO)N1[C@H](c3ccccc3)[C@H](c3ccccc3)OC(=O)[C@H]1[C@@H]2C(=O)N1CCN(c2ncccn2)CC1`, the composite z-score is 0.648 in test [1]; 0.377 in test [3]; 0.821 in test [4]; 0.749 in [5]; 0.0326 in test [6]; -0.108 in test [7]. Further, the figures for the composite z-score in [8], in [9] and in [10] were -0.105, 1.01 and 2.14, respectively. The molecule further had a z-score in test [2] of -0.672.

Turning to `COCCOC(=O)N1C(=O)[C@@]2(c3cc(C#CC4(O)CCCCCC4)ccc31)[C@H](c1ccc(OCCO)cc1)N1[C@H](c3ccccc3)[C@H](c3ccccc3)OC(=O)[C@H]1[C@@H]2C(=O)NC[C@H](O)c1ccccc1`, the composite z-score was 1.44 in test [1]; 0.358 in [3]; 1.28 in test [4]; 0.311 in [5]; 0.0079 in [6]; -0.0289 in test [7]. Also, the composite z-score was 0.385 in test [8], 1.26 in [9] and 2.17 in test [10]. The same molecule gave a z-score in [2] of -2.32.

For the origin of these results see PubChem BioAssay.
